SRC1 inh – inhibits human SRC1 coactivator | inhibition, % at 3.6 µM | hit rate 0.12% among 360,000 | Q15788 | HEK293 GAL4-SRC1 luciferase reporter, luminescence;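 active means inhibition above the campaign mean plus 3 SD, with each screening campaign given its own cutoff, cut at about 60% in these data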;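 further: 0% = DMSO treated cells and 100% = gossypol at 36 µM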
SRC3 inh – inhibits human SRC3 coactivator; Q9Y6Q9; HEK293 GAL4-SRC3 luciferase reporter, luminescence; inhibition, % at 3.6 µM; hit rate 0.17% among 360,000;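 active means inhibition above a per-campaign cutoff, the mean of all compounds plus 3 SD, cut at about 60% in these data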;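 further: 0% = DMSO-treated cells and 100% = gossypol-treated cells at 36 µM; higher means less SRC3-driven luciferase light from the GAL4 reporter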
GalR3 antag – blocks the human galanin receptor 3. O60755. HEK293 GalR3-CNG cAMP membrane potential fluorescence; galR3 body fused to GalR1 C-terminus. inhibition, % at 3 µM. hit rate 0.44% among 360,000;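 active means inhibition above the screen-wide average plus 3 SD, cut at about 13% in these data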;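 further: forskolin and galanin both at EC90 stimulate the cells; cAMP rise reported by CNG channel membrane potential dye signal; 0% = forskolin plus galanin with DMSO and 100% = forskolin alone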
NR2F2 inh – inhibitors of human COUP-TFII (NR2F2). P24468. HEK293T NGFI-A luciferase reporter, luminescence. inhibition, % at 8.6 µM. hit rate 0.7% among 370,000;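 active means inhibition above a per-plate cutoff, mean inhibition of test wells between control levels plus 3 SD, cut at about 38% in these data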;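 further: cells cotransfected with COUP-TFII expression vector driving the NGFI-A reporter; 0% = median of COUP-TF2 test wells and 100% = reporter-only cells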
NCOA2 inhibitor – inhibits human steroid receptor coactivator 2 | HEK293 GAL4-SRC2 luciferase reporter, luminescence | inhibition, % at 9 µM | hit rate 0.17% among 370,000 | AID 651957;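 active means inhibition above the mean inhibition of all tested compounds plus 3 SD, set per campaign, cut at about 52% in these data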;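 further: 0% = DMSO treated cells and 100% = cells given Gossypol at 36 µM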
NR5A2 inv ag – suppresses constitutive activity of human LRH-1; O00482; HEK293T StAR-luciferase reporter, LRH-1 transfected, 24 h; inhibition, % at 3.6 µM; hit rate 0.13% among 360,000; AID 602396;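 active means inhibition above the mean inhibition of all tested compounds plus 3 SD, cut at about 73% in these data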;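 further: 0% = DMSO wells and 100% = reporter-only cells lacking LRH-1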
GalR3 antag conf – confirmation of human galanin receptor 3 antagonists; shares compounds with GalR3 antag; HEK293 GalR3 CNG cAMP biosensor, membrane potential fluorescence; galR3 fused to GalR1 carboxy tail; challenged with forskolin and galanin at EC90; inhibition, % at 3 µM; hit rate 59% among 1,600;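 active means inhibition above the primary screen's cutoff, the mean inhibition of all screened compounds plus 3 SD, cut at about 13% in these data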;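 further: 0% = forskolin plus galanin and 100% = forskolin alone with DMSO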
CNG parental – parental cell agonism counter-screen for GalR3 antagonists; shares compounds with GalR3 antag; HEK293-CNG parental cells, cAMP membrane potential fluorescence; normalised: DMSO wells 0%, forskolin wells 100%; activation, % at 3 µM; hit rate 10% among 1,600; AID 652268; in the data active means activation above about 1.3%
* marks the source's active call; other numbers are inactive results. Compounds with a hit are over-represented: about 1.1% of the library has one in this group of screens.

`CCCCN(C)C(=O)c1cc2cc([N+](=O)[O-])cc(OC)c2oc1=O` gave SRC1 inh 14, SRC3 inh 5, GalR3 antag 22*, NR2F2 inh 5, NCOA2 inhibitor 6, NR5A2 inv ag 16, GalR3 antag conf 2 and CNG parental 0.
For Cc1oc2c(C)c3oc(=O)c(CCC(=O)N4C[C@H]5C[C@@H](C4)c4cccc(=O)n4C5)c(C)c3cc2c1C the results were SRC1 inh 3, SRC3 inh 18, GalR3 antag 15*, NR2F2 inh -40, NCOA2 inhibitor 1, NR5A2 inv ag -5, GalR3 antag conf 7 and CNG parental 0.
Screening CCCc1ccc(C(=O)NC(=O)c2ccccc2O)cc1 returned SRC1 inh -40, SRC3 inh -22, GalR3 antag 13*, NR2F2 inh -19, NCOA2 inhibitor -12, NR5A2 inv ag -61, GalR3 antag conf 49* and CNG parental -1.
Screening O=C(Cn1cnc2ccccc21)NCc1ccccc1 returned SRC1 inh -24, SRC3 inh -20, GalR3 antag -2, NR2F2 inh 10, NCOA2 inhibitor -11 and NR5A2 inv ag -11.
For COc1ccc(-c2cnc3c(NC(C)=O)cc(-c4ccccc4OC)cn23)cc1OC the results were SRC1 inh -11, SRC3 inh -14, GalR3 antag 13*, NR2F2 inh -25, NCOA2 inhibitor -25, NR5A2 inv ag -2, GalR3 antag conf 18* and CNG parental 0.
Screening O=C(NCCCl)NNc1c(Cl)cc(Cl)cc1Cl returned SRC1 inh -4, SRC3 inh -14, GalR3 antag 26*, NR2F2 inh -19, NCOA2 inhibitor -77, NR5A2 inv ag -4, GalR3 antag conf 13* and CNG parental 0.
Screening COC(=O)C1CN(Cc2ccc(F)cc2)CCS(=O)(=O)N1Cc1ccc(OC)cc1 (configuration not stated) returned NR2F2 inh 5 and NCOA2 inhibitor -10.
COc1ccc(/C=C(/NC(=O)c2ccccc2)C(=O)NC2CCS(=O)(=O)C2)cc1 (configuration not stated) was read as SRC1 inh 7, SRC3 inh 8, NR2F2 inh 1, NCOA2 inhibitor -7, NR5A2 inv ag -9, GalR3 antag conf 1 and CNG parental 0.
Screening NC(=O)c1ccsc1NC(=O)COC(=O)Cc1ccsc1 returned SRC1 inh -16, SRC3 inh 12, GalR3 antag 0, NR2F2 inh 14, NCOA2 inhibitor -71 and NR5A2 inv ag -8.
Screening COc1ccc(NC(=O)c2cccc([N+](=O)[O-])c2)cc1 returned SRC1 inh -31, SRC3 inh -36, GalR3 antag -5, NR2F2 inh -15, NCOA2 inhibitor -35 and NR5A2 inv ag 2.
For CC(=O)N/C(=C/c1ccc2c(c1)OCO2)C(=O)NC(Cc1ccccc1)C(=O)O (configuration not stated) the results were SRC1 inh -15, SRC3 inh 27, GalR3 antag 16*, NR2F2 inh 4, NCOA2 inhibitor 2, NR5A2 inv ag -3, GalR3 antag conf 0 and CNG parental 0.
CCN(CC)C(=O)CC[C@@H]1CC[C@]2(CCCN(S(=O)(=O)c3ccccc3)C2)O1 was read as NR2F2 inh 5 and NCOA2 inhibitor -8.
`CC(C)C(NC(=O)[C@H](Cc1ccccc1)NC(=O)OCc1ccccc1)P(=O)(O)OC(Cc1ccccc1)C(=O)O` (some centres not stated) gave NR2F2 inh -26.
COC(=O)c1ccccc1NC1=C/C(=N\S(=O)(=O)c2cccs2)c2ccccc2C1=O was read as SRC1 inh -13, SRC3 inh -16, GalR3 antag -4, NR2F2 inh 16, NCOA2 inhibitor 3 and NR5A2 inv ag 9.

Screening data deposited in PubChem BioAssay by The Scripps Research Institute Molecular Screening Center.
